# From PubChem BioAssay
# Pf growth 48h – P. falciparum growth inhibition at 48 hours (one generation) | P. falciparum luciferase growth in erythrocytes, 48 h | Potency, µM (top dose mostly 28.7 µM), inactives show at the top dose activity change, negative = inhibition, actives largely listed as inhibitors | 310,000 tested, 5.9% active; also: % is scaled to controls: 0 for no effect and ±100 for the full control effect
#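 Luminescence readout; reporter = integrated firefly luciferase in P. falciparum. RBC culture at 2% hematocrit, 0.1% parasitemia final, 37 C/5% CO2; decreased signal taken as growth inhibition.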
# Sm TGR inh – S. mansoni TGR enzyme inhibition; Potency, µM (titrated, usually from 114 µM), for the others: top-dose activity change, negative = inhibition, hits mostly inhibitors; 360,000 tested, 3% active; Q962Y6; purified TGR, DTNB reduction, TNB absorbance 405 nm; also: % is scaled to controls: 0 for no effect and ±100 for the full control effect; nearly all actives have a fitted effect of over 60% in size
#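 Kinetic colorimetric format: TGR-catalysed, NADPH-driven DTNB reduction monitored via TNB absorbance. Enzyme dispensed at 20 nM; compound exposure 15 min at room temperature before reaction start.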
# AmpC inh detg – AmpC beta-lactamase inhibition with detergent present. Potency, µM (series often up to 114 µM), inactives show at the top dose activity change, negative = inhibition, hits mostly inhibitors. AmpC hydrolysis of nitrocefin, absorbance 480 nm, 0.01% Triton. 370,000 tested, 0.041% active. AID 485294. P00811;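 also: 0% = no-compound wells and -100% = no-enzyme wells; nearly all actives have a fitted effect of over 25% in size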
# Target sequence (P00811 whole entry, looked up): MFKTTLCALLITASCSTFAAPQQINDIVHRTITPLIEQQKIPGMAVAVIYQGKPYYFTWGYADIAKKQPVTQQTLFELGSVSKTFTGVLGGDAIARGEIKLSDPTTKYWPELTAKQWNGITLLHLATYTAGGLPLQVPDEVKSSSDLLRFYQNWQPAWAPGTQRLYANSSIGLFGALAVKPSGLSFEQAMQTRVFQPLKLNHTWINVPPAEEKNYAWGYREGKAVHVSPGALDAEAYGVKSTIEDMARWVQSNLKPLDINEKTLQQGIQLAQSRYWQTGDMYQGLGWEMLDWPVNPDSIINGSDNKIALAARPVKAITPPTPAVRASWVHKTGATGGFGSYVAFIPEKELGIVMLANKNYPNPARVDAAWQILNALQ
#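 20 mM phosphate pH 7.0 + 0.01% (detergent screen) or 0.0001% Triton X-100; 5.3 nM AmpC reagent; cpd preinc 15 min RT; nitrocefin (800 uM stock) to start; A480 q20 s × 4 min; Activity was normalised to no-enzyme and no-compound control wells.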
# AmpC no deterg – inhibitors of E. coli AmpC beta-lactamase without detergent | P00811 | AmpC nitrocefin hydrolysis, absorbance 480 nm, 0.0001% Triton | Potency, µM (series often up to 57.1 µM), for inactives: at the highest dose activity change, negative = inhibition, most hits filed as inhibitors | 330,000 tested, 0.52% active | AID 485341;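 also: plate controls were no compound for no effect and no enzyme for full effect; nearly all actives have a fitted effect of over 20% in size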
#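 AmpC (5.3 nM in the dispensed reagent) in 20 mM phosphate pH 7.0 with 0.01% (detergent screen) or 0.0001% Triton X-100 was preincubated with compounds for 15 min at room temperature. Nitrocefin was then added from an 800 uM solution, and hydrolysis was followed at 480 nm.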
# Pf growth 96h – P. falciparum growth inhibition at 96 hours | Potency, µM (doses to about 28.7 µM), inactives show at the highest dose activity change, negative = inhibition, actives largely listed as inhibitors | 320,000 tested, 6.9% active | P. falciparum luciferase reporter growth, 96 h; also: % is scaled to controls: 0 for no effect and ±100 for the full control effect
#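 Readout is luminescence from an integrated firefly luciferase in P. falciparum. Red cells, 2% hematocrit and 0.05% parasitemia final, were cultured with compound through two parasite generations (96 hours) at 37 C, 5% CO2.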
# SARS PLpro yeast – SARS-CoV PLP inhibition in yeast; S. cerevisiae expressing SARS-CoV PLpro, growth rescue; Potency, µM (series often up to 32.9 µM), inactives show top-dose activity, positive = growth rescue, hits mostly activators; 330,000 tested, 0.19% active; calls by dose curve; also: 0% is about no effect; nearly all actives have a fitted effect of over 55% in size
# * marks the source's active call; other numbers are inactive results; ? = inconclusive; / = no result given. The list is not random: actives were taken first. Their share in the collection is about 12%. Unless noted, calls follow the shape of the dose curve; as a rule, active = well fitted curve in the direction sought with a large enough effect; inconclusive = small, poorly fitted or top-dose-only effect, or another doubt; inactive = no such curve, though single readings can be large; an effect the other way counts as inactive or inconclusive. Potency is read from the fitted curve at half-maximal effect.
SMILES,Pf growth 48h,Sm TGR inh,AmpC inh detg,AmpC no deterg,Pf growth 96h,SARS PLpro yeast
CC(C)(C)C(=O)NC(c1ccccc1)c1c(O)ccc2ccccc12 (configuration not stated),4.7µM*,-19%,-6%,-23%,?,0%
Cc1cc2nnc(SCC(=O)NC3CCCCC3)n2c(N)n1,5%,7%,3%,19%,24%,0%
Cc1ccc2c(CN3CCOCC3)cc(=O)oc2c1C,33%,23%,2%,0%,?,11%
COc1cccc(-n2c(-c3ccco3)nc3c(cnn3-c3ccc(C)cc3)c2=O)c1,/,-10%,-4%,/,/,/
O=S(=O)(c1ccccc1)c1nc(-c2ccco2)oc1NCCCN1CCOCC1,-5%,28µM*,5%,38%,43%,17%
CCCn1c(COc2ccc(C(=O)O)cc2)nc2ccccc21,1%,6%,-1%,-14%,111%,1%
Cc1ccc(/C=C/C(=O)Nc2cc(=O)n(C)c(=O)n2C)o1,22%,7.9µM*,4%,-16%,-1%,-27%
CCOC(=O)N1CCN(C(=O)CS(=O)Cc2nc(-c3ccc(C)cc3)oc2C)CC1 (configuration not stated),/,?,-11%,30%,?,12%
Cc1ccc(S(=O)(=O)N2CCOCC2)cc1C(=O)OCC(=O)N(Cc1ccccc1)C(C)C,15µM*,0%,5%,178%,?,5%
Cc1ccc(N(CC(=O)NCc2ccccc2Cl)S(=O)(=O)c2c(C)noc2C)cc1,?,1%,?,0%,?,1%
CC(C)CCOc1ccc(Oc2nc(N(C)C)nc(N(C)C)n2)nn1,/,-2%,4%,/,/,/
COc1cc(C(=O)NCC(c2ccc3c(c2)OCO3)N2CCOCC2)cc(OC)c1OC (configuration not stated),/,4%,-2%,/,/,/
Cc1ccc2c(CN3CCC(C)CC3)cc(=O)oc2c1C,?,10%,3%,-13%,?,5%
O=C(NC(CC(=O)N1CCN(c2ccccc2O)CC1)c1ccccc1)c1ccccc1Cl (configuration not stated),10µM*,5%,0%,11%,?,-5%
CN(C)C1=NCCN1CCC1CCCCC1,?,-8%,-3%,-8%,46%,0%
c1ccc2sc(N3CCOCC3)nc2c1,89%,-2%,?,-16%,318%,-10%
Cc1ccc(S(=O)(=O)c2nc(-c3ccccc3)oc2NCc2cccnc2)cc1,?,?,?,46%,?,2%
Cc1ccc2nc(-c3ccc(O)cc3)oc2c1,249%,19%,-2%,-26%,?,-12%
COc1ccccc1NC(=O)COn1nnc2ccc(S(=O)(=O)N3CCOCC3)cc21,-10%,7%,4%,-2%,-4%,1%
CCc1ccc(NC(=O)CN2C(=O)C(c3ccc(Cl)cc3)=NC23CCCCC3)cc1,/,11%,0%,/,/,/
COc1ccc(OC)c(CNC(=O)c2ccc3c(c2)c(C)c(C)n3Cc2ccc(Cl)cc2)c1,/,4%,-1%,/,/,/
COc1cc([C@@H]2c3cc4c(cc3[C@H](O)[C@H]3COC(=O)[C@H]23)OCO4)cc(OC)c1OC,15µM*,2%,-15%,6%,1.1µM*,0%
COc1ccc(NC(=O)CC2C(=O)N(CCc3ccccc3)C(=S)N2Cc2cccnc2)cc1 (configuration not stated),12µM*,-2%,-4%,119%,13µM*,-26%
Cc1ccc(N2C(=O)N(CC(=O)Nc3cc(F)ccc3C)C(=O)C2C)cc1 (configuration not stated),9%,-16%,-12%,-9%,28%,-3%
Cc1ccc(CNc2oc(-c3ccco3)nc2S(=O)(=O)c2ccccc2)cc1,10µM*,0%,6%,-33%,?,-46%
SMILES,Pf growth 48h,Sm TGR inh,AmpC inh detg,AmpC no deterg,Pf growth 96h,SARS PLpro yeast
COc1ccc(N(CC(=O)NCCc2cccc(C)c2)S(=O)(=O)c2c(C)noc2C)cc1,?,-1%,4%,86%,2.6µM*,-3%
CC1=CC(=O)C(C(C)C)=C/C1=N/OC(=O)c1cccc([N+](=O)[O-])c1,/,45µM*,3%,-11%,?,-18%
Cc1cc(C)cc(NC(=O)Cn2c(=O)oc3cc(S(=O)(=O)N4CCC(C)CC4)ccc32)c1,/,-27%,?,-46%,12µM*,0%
Cc1cccc(-c2noc(CN(C(=O)COc3ccc(C(C)C)cc3)C(C)C)n2)c1,/,?,10%,/,/,/
CCN(CC(=O)NCC(=O)Nc1ccc(Br)cc1C)Cc1ccccc1,-15%,3%,-15%,?,-24%,0%
Cc1ccc2c(CN3CC(C)CC(C)C3)cc(=O)oc2c1C (configuration not stated),?,2%,0%,-17%,15µM*,-4%
Cc1ccc2c(CN3CCN(C(=O)c4ccco4)CC3)cc(=O)oc2c1C,?,45µM*,2%,33%,?,-3%
C/C(=N\NC(=O)c1cccc(O)c1)c1cccc(NC(=O)c2ccc(F)cc2)c1,34%,1%,8%,-27%,-12%,-5%
CN(C[C@@H](CC1CCCCC1)N(C[C@H](Cc1ccccc1)N(CCc1ccccc1)N=O)N=O)N=O,?,-19%,7%,-17%,12µM*,-1%
COc1cc([C@@H]2c3cc4c(cc3[C@@H](O)[C@@H](CO)[C@@H]2CO)OCO4)cc(OC)c1O[Si](C)(C)C(C)(C)C,9.3µM*,-5%,-2%,268%,?,-4%
CC(=O)O[C@@]12CO[C@@H]1C[C@H](O)[C@@]1(C)C(=O)[C@H](O)C3=C(C)[C@@H](O)C[C@@](O)([C@@H](OC(=O)c4ccccc4)C12)C3(C)C (some centres not stated),9%,-19%,?,6%,?,0%
Cc1csc(C2=C(O)CN(c3ccc4c(c3)OCCOCCOCCOCCO4)C2=N)n1,?,-6%,0%,13%,?,7%
